The full list was thinned out, with hits kept by preference.
Dicer processing = inhibitors of human Dicer processing of pre-microRNA; hit rate 6% among 47,000; z-score at 25 µM; AID 1347074; cat-ELCCA pre-miR-21 Dicer processing, chemiluminescence; stronger effect = higher value; in the data active means z-score above about 3, passing the limit was not always enough;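 further: plate controls were vehicle for no effect and no enzyme for full effect; higher signal means more uncleaved substrate so more Dicer inhibition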
Target sequence (Q9UPY3 whole entry, looked up): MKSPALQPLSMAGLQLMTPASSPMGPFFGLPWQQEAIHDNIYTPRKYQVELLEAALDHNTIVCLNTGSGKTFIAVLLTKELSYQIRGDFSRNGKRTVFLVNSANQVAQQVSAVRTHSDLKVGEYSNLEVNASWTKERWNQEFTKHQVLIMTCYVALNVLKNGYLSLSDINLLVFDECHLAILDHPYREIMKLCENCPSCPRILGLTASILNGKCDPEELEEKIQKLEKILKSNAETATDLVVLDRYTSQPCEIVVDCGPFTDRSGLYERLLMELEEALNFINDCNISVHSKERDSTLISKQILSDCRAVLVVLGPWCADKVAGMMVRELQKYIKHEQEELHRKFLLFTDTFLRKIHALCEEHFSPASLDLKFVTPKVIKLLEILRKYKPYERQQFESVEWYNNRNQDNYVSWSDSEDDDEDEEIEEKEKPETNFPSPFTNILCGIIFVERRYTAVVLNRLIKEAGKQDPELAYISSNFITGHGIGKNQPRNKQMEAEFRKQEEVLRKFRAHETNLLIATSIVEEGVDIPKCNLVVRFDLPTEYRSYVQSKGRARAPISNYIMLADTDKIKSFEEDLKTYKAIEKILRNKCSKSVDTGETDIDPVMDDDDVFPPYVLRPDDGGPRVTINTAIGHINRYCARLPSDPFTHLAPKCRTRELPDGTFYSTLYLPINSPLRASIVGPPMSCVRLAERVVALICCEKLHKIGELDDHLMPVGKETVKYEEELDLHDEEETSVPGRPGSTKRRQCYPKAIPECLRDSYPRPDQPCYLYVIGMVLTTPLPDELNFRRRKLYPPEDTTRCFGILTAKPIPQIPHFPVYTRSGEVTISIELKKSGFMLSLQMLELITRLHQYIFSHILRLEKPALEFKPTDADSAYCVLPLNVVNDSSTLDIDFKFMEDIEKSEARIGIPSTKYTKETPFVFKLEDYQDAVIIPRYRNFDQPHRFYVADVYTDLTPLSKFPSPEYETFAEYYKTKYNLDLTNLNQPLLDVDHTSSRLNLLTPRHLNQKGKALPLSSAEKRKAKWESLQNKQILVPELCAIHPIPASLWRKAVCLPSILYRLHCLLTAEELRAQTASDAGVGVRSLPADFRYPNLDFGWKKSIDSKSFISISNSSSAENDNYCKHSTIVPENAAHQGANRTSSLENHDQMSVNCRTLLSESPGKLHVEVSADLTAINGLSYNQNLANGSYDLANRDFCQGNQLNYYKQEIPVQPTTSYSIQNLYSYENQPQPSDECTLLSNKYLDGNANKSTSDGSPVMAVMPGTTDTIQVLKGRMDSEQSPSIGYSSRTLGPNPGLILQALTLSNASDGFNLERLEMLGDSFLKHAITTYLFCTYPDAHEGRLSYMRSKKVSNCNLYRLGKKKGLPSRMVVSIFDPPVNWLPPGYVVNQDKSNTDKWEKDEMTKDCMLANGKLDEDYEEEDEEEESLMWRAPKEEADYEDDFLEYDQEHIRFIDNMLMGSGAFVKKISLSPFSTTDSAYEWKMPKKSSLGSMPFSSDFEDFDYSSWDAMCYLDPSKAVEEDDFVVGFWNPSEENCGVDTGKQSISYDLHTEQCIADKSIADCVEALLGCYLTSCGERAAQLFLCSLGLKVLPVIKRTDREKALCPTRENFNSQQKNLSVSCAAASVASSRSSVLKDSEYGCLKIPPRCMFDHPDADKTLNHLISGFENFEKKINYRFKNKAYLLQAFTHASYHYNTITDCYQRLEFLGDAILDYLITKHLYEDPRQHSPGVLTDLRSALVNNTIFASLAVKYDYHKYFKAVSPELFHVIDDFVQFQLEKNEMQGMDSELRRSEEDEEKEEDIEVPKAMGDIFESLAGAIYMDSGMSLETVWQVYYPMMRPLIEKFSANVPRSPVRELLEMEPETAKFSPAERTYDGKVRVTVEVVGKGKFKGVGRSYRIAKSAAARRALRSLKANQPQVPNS
* marks the source's active call; other numbers are inactive results.

SMILES | Dicer processing
COc1ccc(/C(N)=N/OC(=O)Nc2ccccc2)cc1OC1CCCC1 | -0.13
Cc1ccc(S(=O)(=O)NC2=NCN(Cc3cccnc3)CN2)cc1 | 4.54*
COc1ccc(OC)c(CN2CCN(Cc3c[nH]c4ccccc34)CC2)c1 | 2.64
Cc1ccc(/C(O)=C2\C(=O)C(=O)N(CCCN3CCOCC3)C2c2ccco2)cc1 (stereo unspecified) | 3.3*
Cc1ccc(Cn2ccc(NC(=O)c3cc4n(n3)C(C(F)(F)F)CC(c3ccco3)N4)n2)cc1 (stereo unspecified) | 0.9
C=C(C)c1cccc(C(C)(C)NC(=O)Nc2ccccc2F)c1 | 1.46
COc1ccc(OC)c(C2NC(=O)c3c(sc4c3CCN(C)C4)N2)c1 (stereo unspecified) | -0.34
O=C(O)c1ccc(N2C(=O)CCC2=O)cc1 | 4.83*
CCc1nnc(NC(=O)c2cc(Br)ccc2Cl)s1 | 0.34
O=C(CSc1nc2ccccc2s1)Nc1ccc(Cl)cc1 | 0.57
CN(C)CCNc1cc(-c2ccccc2)nc2ccccc12 | 0.23
O=c1[nH][nH]c(=S)n1-c1cccc(Cl)c1 | 0.06
COc1cc(/C=N/N=C(N)N)cc(OC)c1OC | -1.52
CN1C(=O)C2(/C(=C(/O)c3ccccc3)C(=O)C(=O)N2CCN2CCOCC2)c2ccccc21 (stereo unspecified) | 5.41*
CCOc1ccccc1Oc1coc2cc(O)ccc2c1=O | 3.31*
CC1=CC(C)C2COC(c3ccccc3O)C1C2C (stereo unspecified) | 1.18
CN(C)c1ccc(C(O)C(=O)c2ccccc2)cc1 (stereo unspecified) | -0.12
Cc1cc(C)cc(CC2CC(=O)N(c3ccccc3)C2=O)c1 (stereo unspecified) | -4.42
Clc1ccccc1CN1CCN(Cc2ccco2)CC1 | 1.89
CCOC(=O)c1ccc(NC(=S)NC(C)(C)CO)cc1 | -1.48
COc1cccc(Nc2nc(N)nc(CN3CCc4ccccc4C3)n2)c1 | 0.68
CSc1ccc(-c2ncnn2-c2ccc(C)c(Cl)c2)cc1 | -1.75
O=C(CN1c2cccc3cccc(c23)S1(=O)=O)Nc1ccc(F)cc1F | 0.59
Cc1ccc(S(=O)(=O)Nc2ccc3oc(=O)sc3c2)cc1 | 5.01*
CSc1c(C#N)c(-c2cccs2)nn1C(=O)C(C)(C)C | -2.62
SMILES | Dicer processing
CCOC(=O)c1c(C)nsc1NC(=O)Oc1ccccc1 | 0.25
Cc1c(Cl)cc(F)cc1S(N)(=O)=O | 1.41
Cc1nn(CCC#N)c(C)c1Cc1c(Cl)cccc1Cl | -0.91
CCOC(=O)c1cnc2c(C)cc(C)cc2c1Nc1ccc(N(C)C)cc1 | 2.87
CC(=O)Nc1nc2ccc(Br)cc2s1 | -3.01
O=C(O)c1c[nH]c2c(-c3ccccc3)c(C(F)(F)F)sc2c1=O | 4.82*
COc1ccc(C2=NN(C(=O)CCCC(=O)O)C(c3ccc(F)cc3)C2)cc1OC (stereo unspecified) | 3.78*
CC(C)c1ccc2oc(-c3ccc(N)cc3)nc2c1 | 2.47
Cc1ccc(S(=O)(=O)Nc2cc(Cl)c(O)c3ncccc23)cc1 | 8.55*
O=C1C2C3C=CC(C3)C2C(=O)N1c1nccs1 (stereo unspecified) | 0.34
O=C(O)CSc1nc2c(c(C(F)(F)F)n1)CCc1ccccc1-2 | 1.83
FC(F)(F)c1ccn(-c2ncnc3scc(-c4ccccc4)c23)n1 | -0.78
CC1=NN(c2ccccc2)C(=O)/C1=C/c1ccc(Cl)cc1Cl | -0.12
CC(C)(C)SCCNC(=O)C(C)(C)S(=O)(=O)c1ccc(C(F)(F)F)cn1 | -0.89
Cc1cc(C(C)(C)C)cc(C)c1NC(=O)/C=C/C(=O)O | 2.57
COc1cccc(C(=O)OCC(=O)c2ccc(Br)cc2)c1 | 5.86*
Cc1ccc2oc(-c3cccc(N)c3C)nc2c1 | 2.07
Cc1ccc(C(=O)/C=C2\SC(=O)C(=O)N2c2ccccc2)cc1 | 0.66
CC(C)(C)NC(=O)NNc1nc2ccc(Cl)cc2s1 | 3.71*
CC(C)(C)c1ccc(-c2n[nH]c(S(C)(=O)=O)c2C#N)cc1 | -1.04
CC12c3ccccc3C(c3ccccc31)C1C(=O)N(c3ccccc3)C(=O)C12 (stereo unspecified) | 0.7
CCCCSc1nnc2[nH]c(=O)cc(N)n12 | 2.47
Nc1ccccc1N1C(=O)c2cccc3cccc(c23)C1=O | -1.37
Nc1nc2c(nc(NCCCN3CCOCC3)n2[C@H]2O[C@@H](CO)[C@H](O)[C@@H]2O)c(=O)[nH]1 | 3.48*
Cc1ccc(NC(=O)c2ccc(C(F)(F)F)cc2)c(OC(=O)c2ccc(C(F)(F)F)cc2)c1 | -1.16
SMILES | Dicer processing
CCOc1ccc(C2Nc3c(C)cccc3-c3cc(C)nn32)cc1 (stereo unspecified) | 1.22
FC(F)(F)c1cccc(CSc2ncc(C(F)(F)F)cc2C(F)(F)F)c1 | 3.01*
COC(=O)C(C)Oc1ccc2c(=O)c(Oc3cc(C)cc(C)c3C)coc2c1 (stereo unspecified) | 2.22
CSc1scc(-c2cccc(Cl)c2)c1C#N | -0.55
O=S(=O)(Nc1nc(-c2ccc(Cl)cc2Cl)cs1)c1ccc(Cl)cc1 | 10.4
Cn1c(=O)n(CCCOc2ccc(Cl)cc2)c2ccccc21 | -0.48
Cc1ccc2nc(-c3ccc(N)cc3)[nH]c2c1 | 4*
Cc1ccc(S(=O)(=O)Nc2ncccc2OCc2ccc(Cl)c(Cl)c2)cc1 | -0.73
CC1=C(C(=O)OC2CCCC2)C(c2ccccc2)C2=C(CC(c3ccccc3)CC2=O)N1 (stereo unspecified) | 3.14*
Cc1c(C#N)c(Sc2ccccc2NC(=O)c2ccc(Cl)cc2)nc2ccccc12 | -1.55
CCOC(=O)c1cnc2c(c(C)nn2C)c1Sc1ccc(C(F)(F)F)cn1 | 0.1
Cc1ccc(S(=O)(=O)Nc2ccc3oc(=O)sc3c2)c(C)c1 | 1.13
CC1CCC2C(=O)N(c3ccc(C(=O)OC(C)C(=O)c4ccccc4)cc3)C(=O)C2C1 (stereo unspecified) | 3.14*
CCN1C(=O)C2(/C(=C(/O)c3ccc(Cl)cc3)C(=O)C(=O)N2CCN2CCOCC2)c2ccccc21 (stereo unspecified) | 1.24
COC(OC)c1ccc(C#N)c(SC)n1 | 0
CCCCCC(=O)Nc1nc2c(s1)CCc1ccccc1-2 | -2.02
COc1ccc(NC(=O)Nc2cncc(C#Cc3ccccc3)c2)cc1 | 0.81
Cc1nn2c(N)cc(-c3ccccc3)nc2c1-c1ccccc1 | 3.76*
COc1ccc(S(=O)(=O)NCCSc2nnnn2-c2ccccc2)cc1OC | 1.75
COc1ccc(C(=O)OCC(=O)c2ccc(Br)cc2)cc1OC | 0.14
Cc1oc(-c2ccccc2)cc1C(=O)Nc1cccc([N+](=O)[O-])c1 | 2.28
COc1cccc(C2Nc3c(C)cc(C)cc3-c3cc(C)nn32)c1O (stereo unspecified) | 0.17
COc1ccc(-c2cc(=S)sc(N)c2C#N)cc1OC | -2.71
CC1CCC2C(=O)N(c3ccc(Cl)cc3)C(=O)C2C1 (stereo unspecified) | -1.53
CNC(=S)N/N=C/c1ccccc1O | 1.42
SMILES | Dicer processing
CC(C)N(CCC#N)C(=O)Nc1ccc(C(C)(C)C)cc1 | 0.76
CC(C)c1ccc(NC(=S)NN(C)C)cc1 | 2.93
O=c1cc(CSc2ccc(Cl)cc2)[nH]n1-c1ccccc1 | 35.1
Cc1ccc(N2N=C(N)CC2=O)cc1 | 2.39
COc1cccc(C2=NN3C(C2)c2cc(Br)ccc2OC3c2ccncc2)c1 (stereo unspecified) | 6.71*
CCc1ccn2c(C)c(-c3ccc(OC)c(OC)c3)cc2c1 | 1.03
Nc1ccc(-c2nc3ccccc3o2)cc1 | 1.62
Nc1ccc2nc(-c3ccccc3)oc2c1 | 4*
CCN(c1cccc2ccccc12)S(=O)(=O)c1ccc(F)cc1 | -0.71
COC(=O)c1sc2ccccc2c1OS(=O)(=O)c1ccc(C)cc1 | -1.89
Cc1ccc(Cn2nnc(-c3cc(C(F)(F)F)cc(C(F)(F)F)c3)n2)cc1 | -0.57
CSC1=N/C(=C\c2c(C)nn(-c3ccccc3)c2Cl)C(=O)S1 | 0.63
